Reference: PubChem BioAssay
Inconclusive results are not listed. Calls of active or inactive are those of the source.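 How the source made its calls, unless noted: active means normalized viability below 100% at a tested concentration; inactive means the rest.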

Key:
[1] = viability loss in pontine glioma line – cell-based, SU-DIPG-XVII, MIPE5.0, CellTiter-Glo, qHTS, dose response (AID 1347060; cut-off not given, nearly all actives have AC50 up to about 26 µM;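 on AC50: cells exposed to compound for 48 hours before viability readout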); conditions: CellTiter-Glo ATP luminescence
[2] = viability loss in pontine glioma line – cell-based, SU-DIPG-XIII, MIPE4.0, CellTiter-Glo, qHTS, dose response (AID 1347061; cut-off not given, nearly all actives have AC50 up to about 37 µM;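 further: cells exposed to compound for 48 hours before readout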); conditions: CellTiter-Glo ATP luminescence
[3] = drug combination growth inhibition, ovarian cancer – cell-based, oncology-focused library, rucaparib conditional, profiling panel (AID 1508598); conditions: patient-derived ovarian cancer cells, CellTiter-Glo viability, 144 h, stronger effect = lower value
[4] = viability loss in pontine glioma line – cell-based, JHH-DIPG-1, MIPE4.0, CellTiter-Glo, qHTS, dose response (AID 1347062; cut-off not given, nearly all actives have AC50 up to about 27 µM;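 on AC50: cells exposed to compound for two days before readout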); conditions: JHH-DIPG-1 viability, CellTiter-Glo ATP luminescence
[5] = viability loss in pontine glioma line – cell-based, SU-DIPG-IV, MIPE4.0, CellTiter-Glo, qHTS, dose response (AID 1347063; cut-off not given, nearly all actives have AC50 up to about 30 µM;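 further: compound exposure lasted 48 hours before the viability readout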); conditions: CellTiter-Glo ATP luminescence
[6] = viability loss in pontine glioma line – cell-based, SU-DIPG-XIII, MIPE5.0, CellTiter-Glo, qHTS, dose response (AID 1347064; cut-off not given, nearly all actives have AC50 up to about 23 µM;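 on AC50: cells exposed to compound for 48 hours before the viability read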); conditions: CellTiter-Glo ATP luminescence
[7] = viability loss in pontine glioma line – cell-based, SU-DIPG-XXV, MIPE5.0, CellTiter-Glo, qHTS, dose response (AID 1347065; cut-off not given, nearly all actives have AC50 up to about 26 µM;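 further: cells exposed to compound for 48 hours before ATP readout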); conditions: CellTiter-Glo ATP luminescence
[8] = growth inhibition of DIPG cells – cell-based, MIPE4.0 library, CellTiter-Glo luminescence, qHTS (AID 1347066; cut-off not given, nearly all actives have AC50 up to about 30 µM;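 further: cells exposed to compound for 48 hours before readout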); conditions: SU-DIPG-VI viability, CellTiter-Glo ATP luminescence
[9] = JHH-DIPG-1 glioma cell viability, MIPE5.0 library, CellTiter-Glo luminescence, qHTS (AID 1347067; cut-off not given, nearly all actives have AC50 up to about 26 µM;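 further: cells exposed to compound for 48 hours before readout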); conditions: JHH-DIPG-1 glioma viability, CellTiter-Glo ATP luminescence
[10] = growth inhibition of DIPG cells – cell-based, MIPE5.0 library, qHTS (AID 1347068; cut-off not given, nearly all actives have IC50 up to about 30 µM;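 on IC50: cells exposed to compound for 48 hours before viability readout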); conditions: SU-DIPG-XXV viability
[11] = viability loss with induced miR-34 in A549 – imaging, A549 dox-inducible miR-34, nuclei and caspase counts, primary screen (AID 1347080;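 active means compounds whose cell count with miR-34 switched on is under 0.7 times the count with it off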); conditions: A549 miR-34 inducible, Hoechst nuclei count, 48 h
[12] = compounds altering HSF1 focus formation in cells – imaging, Selleck Cancer Library (AID 1347162; in the data active means plate-normalised HSF1 focus index below about 0.46); conditions: human cells, HSF1 nuclear foci imaging, at 10 µM; SSMD: measured here: HSF1 foci SSMD mean; cell count: measured here: cell number; plate-normalised HSF1 focus index: stronger effect = lower value
[13] = MELAS cybrid and Rieske KO viability enhancers – cell-based, MELAS cybrids, Rieske KO mouse fibroblasts, CellTiter-Glo, primary screen (AID 1508586;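 active means mean z-score across replicates of 1.96 or higher in either the MELAS or the Rieske mutant cell line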;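 further: z relative to plate mean and SD of compound and empty wells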); conditions: low glucose
[14] = at 0.000305 µM, OCI-C5x cells, with rucaparib 10 µM, 100% = cells with rucaparib alone
[15] = at 0.000305 µM, OCI-C5x cells, without rucaparib
[16] = at 0.000305 µM, OCI-P5x cells, with rucaparib 20 µM, 100% = cells with rucaparib alone
[17] = at 0.000305 µM, OCI-P5x cells, without rucaparib
[18] = at 0.00122 µM, OCI-C5x cells, with rucaparib 10 µM, 100% = cells with rucaparib alone
[19] = at 0.00122 µM, OCI-C5x cells, without rucaparib
[20] = at 0.00122 µM, OCI-P5x cells, with rucaparib 20 µM, 100% = cells with rucaparib alone
[21] = at 0.00122 µM, OCI-P5x cells, without rucaparib
[22] = at 0.00488 µM, OCI-C5x cells, with rucaparib 10 µM, 100% = cells with rucaparib alone
[23] = at 0.00488 µM, OCI-C5x cells, without rucaparib
[24] = at 0.00488 µM, OCI-P5x cells, with rucaparib 20 µM, 100% = cells with rucaparib alone
[25] = at 0.00488 µM, OCI-P5x cells, without rucaparib
[26] = at 0.0195 µM, OCI-C5x cells, with rucaparib 10 µM, 100% = cells with rucaparib alone
[27] = at 0.0195 µM, OCI-C5x cells, without rucaparib
[28] = at 0.0195 µM, OCI-P5x cells, with rucaparib 20 µM, 100% = cells with rucaparib alone
[29] = at 0.0195 µM, OCI-P5x cells, without rucaparib
[30] = at 0.0781 µM, OCI-C5x cells, with rucaparib 10 µM, 100% = cells with rucaparib alone
[31] = at 0.0781 µM, OCI-C5x cells, without rucaparib
[32] = at 0.0781 µM, OCI-P5x cells, with rucaparib 20 µM, 100% = cells with rucaparib alone
[33] = at 0.0781 µM, OCI-P5x cells, without rucaparib
[34] = at 0.313 µM, OCI-C5x cells, with rucaparib 10 µM, 100% = cells with rucaparib alone
[35] = at 0.313 µM, OCI-C5x cells, without rucaparib
[36] = at 0.313 µM, OCI-P5x cells, with rucaparib 20 µM, 100% = cells with rucaparib alone
[37] = at 0.313 µM, OCI-P5x cells, without rucaparib
[38] = at 1.25 µM, OCI-C5x cells, with rucaparib 10 µM, 100% = cells with rucaparib alone
[39] = at 1.25 µM, OCI-C5x cells, without rucaparib
[40] = at 1.25 µM, OCI-P5x cells, with rucaparib 20 µM, 100% = cells with rucaparib alone
[41] = at 1.25 µM, OCI-P5x cells, without rucaparib
[42] = at 5 µM, OCI-C5x cells, with rucaparib 10 µM, 100% = cells with rucaparib alone
[43] = at 5 µM, OCI-C5x cells, without rucaparib
[44] = at 5 µM, OCI-P5x cells, with rucaparib 20 µM, 100% = cells with rucaparib alone
[45] = at 5 µM, OCI-P5x cells, without rucaparib
[46] = stronger effect = lower value, cell number ratio, induced over uninduced
[47] = measured here: relative caspase fold change +Dox/-Dox
[48] = measured here: total cells with miR-34 induction, stronger effect = lower value
[49] = measured here: total cells without miR-34 induction
[50] = MELAS cybrid survival, CellTiter-Glo 48 h, stronger effect = higher value
[51] = Rieske KO mouse fibroblast survival, CellTiter-Glo 72 h

Cc1c(NC(=O)OC[C@@H]2COCCN2)cn2ncnc(Nc3ccc4c(cnn4Cc4cccc(F)c4)c3)c12
inactive: outcome [2] | viability [3, 14] 137% | viability [3, 15] 137% | viability [3, 16] 115% | viability [3, 17] 112% | viability [3, 18] 131% | viability [3, 19] 144% | viability [3, 20] 114% | viability [3, 21] 111% | viability [3, 22] 117% | viability [3, 23] 132% | viability [3, 24] 109% | viability [3, 26] 119% | viability [3, 27] 133% | viability [3, 28] 109% | viability [3, 30] 116% | viability [3, 31] 139% | viability [3, 32] 111% | viability [3, 34] 121% | viability [3, 35] 133% | viability [3, 36] 103% | viability [3, 38] 121% | viability [3, 39] 140% | viability [3, 43] 144%
active: AC50 [1] 23.5 µM | viability [3, 25] 96.9% | viability [3, 29] 98.1% | viability [3, 33] 98% | viability [3, 37] 96.4% | viability [3, 40] 96.9% | viability [3, 41] 92.8% | viability [3, 42] 89.2% | viability [3, 44] 92.1% | viability [3, 45] 96.9%

Cn1cnc(=N)c2[nH]cnc21
7250: cell count [12]
10400: cell count [11, 49]
0.712: fold change [11, 47]
active: AC50 [4] 4.69 µM | AC50 [5] 4.69 µM | AC50 [8] 0.235 µM | viability [3, 16] 99% | viability [3, 17] 94.2% | viability [3, 21] 97.1% | viability [3, 25] 99.6%
2.26: SSMD [12]
9400: cell count [11, 48]
inactive: outcome [1] | outcome [6] | outcome [7] | outcome [9] | outcome [10] | fold change [11, 46] 0.904 | plate-normalised HSF1 focus index [12] 1.08 | z-score [13, 50] -0.304 | viability [3, 14] 112% | viability [3, 15] 111% | viability [3, 18] 111% | viability [3, 19] 114% | viability [3, 20] 100% | viability [3, 22] 107% | viability [3, 23] 119% | viability [3, 24] 108% | viability [3, 26] 114% | viability [3, 27] 112% | viability [3, 28] 113% | viability [3, 29] 102% | viability [3, 30] 107% | viability [3, 31] 111% | viability [3, 32] 116% | viability [3, 33] 107% | viability [3, 34] 112% | viability [3, 35] 116% | viability [3, 36] 107% | viability [3, 37] 109% | viability [3, 38] 110% | viability [3, 39] 115% | viability [3, 40] 109% | viability [3, 41] 109% | viability [3, 42] 100% | viability [3, 43] 125% | viability [3, 44] 116% | viability [3, 45] 110%
-0.808: z-score [13, 51]

O=C(O)CCCCCC(=O)NN=C1CCCC1
inactive: outcome [1] | outcome [4] | outcome [5] | outcome [6] | outcome [7] | outcome [8] | outcome [9] | outcome [10]

O=C(O)[C@H](CC(=O)N1C[C@H]2CCCC[C@H]2C1)Cc1ccccc1
inactive: outcome [1] | outcome [4] | outcome [5] | outcome [6] | outcome [7] | outcome [8] | outcome [9] | outcome [10]

CC1(C)Cc2c(sc(NC(=S)NC(=O)c3ccccc3)c2C(=O)O)CO1
inactive: outcome [1] | outcome [4] | outcome [5] | outcome [6] | outcome [7] | outcome [8] | outcome [9] | outcome [10]

CCCCOc1ccc(C(=O)Nc2ccc(F)cc2F)cc1
0.589: z-score [13, 51]
inactive: outcome [1] | outcome [4] | outcome [5] | outcome [6] | outcome [7] | outcome [8] | outcome [9] | outcome [10] | fold change [11, 46] 0.889 | z-score [13, 50] -0.373
9070: cell count [11, 48]
0.917: fold change [11, 47]
10200: cell count [11, 49]

O=C(c1ccc(F)cc1)N1CCC[C@H](c2nc(-c3ccc(F)cc3)no2)C1
inactive: outcome [1] | outcome [4] | outcome [5] | outcome [6] | outcome [7] | outcome [8] | outcome [9] | outcome [10]

CC[C@H](C)n1cc(C)c2c(C(=O)NCc3c(C)cc(C)[nH]c3=O)cc(-c3ccc(N4CCNCC4)nc3)cc21
active: AC50 [2] 14.8 µM | AC50 [8] 23.5 µM | IC50 [10] 20.9 µM
inactive: outcome [1]

COC(=O)Nc1ccc(-c2nc(N3CCOCC3)c3cnn(C4CCN(Cc5cccnc5)CC4)c3n2)cc1
active: AC50 [1] 5.25 µM | AC50 [4] 6.62 µM | AC50 [5] 0.235 µM | AC50 [6] 6.61 µM | AC50 [7] 1.48 µM | AC50 [8] 14.8 µM | AC50 [9] 6.61 µM | IC50 [10] 13.2 µM

C=C[C@H]1CN2CCC1C[C@@H]2C(O)c1ccnc2ccc(OC)cc12 (some centres undefined)
0.977: fold change [11, 47]
5880: cell count [11, 49]
inactive: outcome [1] | outcome [4] | outcome [5] | outcome [6] | outcome [7] | outcome [8] | outcome [9] | outcome [10] | fold change [11, 46] 0.966
5680: cell count [11, 48]

C/C(=N\NC(=S)N1CCC1)c1ccccn1
active: AC50 [1] 0.00934 µM | AC50 [4] 1.48 µM | AC50 [5] 0.0105 µM | AC50 [6] 0.0235 µM | AC50 [7] 0.0132 µM | AC50 [8] 9.35 µM
